# From PubChem BioAssay
# Giardia killer: Giardia lamblia killing. activity change, % at 7.66 µM, hits read low. Giardia lamblia trophozoite viability. hit rate 0.15% among 340,000; in the data active = activity change below about -80%; inconclusive = between about -30% and that limit;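 note: parasites exposed to compound for two days anaerobically before the ATP read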
#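 ATP-content bioluminescence gauges trophozoite survival. Cells (100/well) receive compound and incubate anaerobically for 48 hrs at 37 deg C; detection reagent follows for 15-30 min at room temperature.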
# SW480 rerep: induces DNA re-replication in SW480 colon adenocarcinoma cells. hit rate 1.8% among 340,000. SW480 DNA re-replication, Hoechst DNA content imaging, 48 h. Potency, µM (top dose mostly 46.1 µM), hits mostly activators. AID 624297; note: nearly all actives have a fitted effect of over 55% in size
#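 Per well, 250 cells were exposed to pinned compound for 48 hr. Nuclear DNA was visualised with Hoechst (40 min, 37 C) and total object intensity recorded by fluorescence scanning.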
# IL-1B inflam inh: inflammasome signaling inhibition, IL-1 beta readout; THP-1 LPS/ATP IL-1B secretion, AlphaLISA, 16 h; hits give low values; activity change, % at 57.5 µM; hit rate 4.7% among 360,000; AID 743279; in the data active = activity change below about -50%; inconclusive = mostly about -30% to -49%
#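 THP-1 cells pretreated 1 hr with compounds (up to 57.5 uM final), then stimulated with LPS (250 ng/mL final) plus ATP (1.25 mM final); secreted IL-1B measured by AlphaLISA after 16 hr, decreased signal indicating inhibition.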
# Vif-APOBEC3G blk: Vif-A3G binding inhibition | Q9HC16 | HeLa A3G-eYFP + Vif (tagged APOBEC3G with the HIV-1 protein that degrades it), YFP fluorescence, overnight | Potency, µM (series often up to 46.1 µM), hits mostly inhibitors | hit rate 0.076% among 410,000; note: nearly all actives have a fitted effect of over 60% in size
# Target sequence (Q9HC16 whole entry, looked up): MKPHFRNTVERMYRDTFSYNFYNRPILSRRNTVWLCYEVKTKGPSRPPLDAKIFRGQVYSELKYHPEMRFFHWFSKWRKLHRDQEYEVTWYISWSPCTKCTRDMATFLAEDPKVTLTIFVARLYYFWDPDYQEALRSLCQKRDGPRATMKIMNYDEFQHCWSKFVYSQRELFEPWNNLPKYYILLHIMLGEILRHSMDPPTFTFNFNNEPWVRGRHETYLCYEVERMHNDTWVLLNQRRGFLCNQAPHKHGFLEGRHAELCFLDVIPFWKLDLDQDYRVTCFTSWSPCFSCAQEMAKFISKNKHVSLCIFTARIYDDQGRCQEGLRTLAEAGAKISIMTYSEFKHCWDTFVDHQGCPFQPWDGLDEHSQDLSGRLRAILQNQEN
#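 HeLa cells stably expressing Vif and C-terminally eYFP-tagged A3G, seeded overnight at 37 deg C, then exposed to compound by pintool overnight at 37 deg C. Rise in yellow fluorescence (Ex 488/Em 500-530, Acumen) marks blocked Vif-driven A3G degradation.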
# Vif-A3F inh: Vif-A3F binding inhibition; hit rate 0.2% among 390,000; Potency, µM (doses to about 46.1 µM); HeLa A3F-eYFP + Vif (tagged APOBEC3F with the HIV-1 protein that degrades it), YFP fluorescence increase; note: nearly all actives have a fitted effect of over 65% in size
#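 Fluorescence increase (Ex 488/Em 500-530) after overnight compound treatment at 37 deg C flags inhibition of Vif-driven A3F-eYFP loss in stable HeLa A3F-eYFP/Vif cells seeded overnight beforehand.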
# MCF10A rereplic: induces DNA re-replication in MCF 10a normal breast cells; hit rate 2.9% among 350,000; MCF 10A DNA re-replication, Hoechst nuclear intensity, 48 h; AID 624296; Potency, µM (top dose mostly 46.1 µM), most hits filed as activators; note: nearly all actives have a fitted effect of over 50% in size
# Numbers stand for hits; – = inactive; ? = inconclusive; · = no result shown; [ ] = another dose, or the depositor's remark. Only some compounds are listed: those with a hit (about 6.9% of all), similar ones and a draw of the others. Unless noted, calls come from the whole dose curve; as a rule, active = well fitted curve in the direction sought with a large enough effect; inconclusive = small, poorly fitted or top-dose-only effect, or another doubt; inactive = no such curve, though single readings can be large; an effect the other way counts as inactive or inconclusive.
SMILES,Giardia killer,SW480 rerep,IL-1B inflam inh,Vif-APOBEC3G blk,Vif-A3F inh,MCF10A rereplic
O=C(NC(=S)N(Cc1ccccc1)Cc1ccccc1)c1ccccc1F,–,1.6µM,–,–,–,–
O=C(Nc1ccc(-c2noc(CCc3ccccc3)n2)cc1)c1cccnc1,–,–,?,–,–,16.4µM
O=C(Nc1ccc(Cl)cc1C(F)(F)F)C(Sc1nnc(-c2cccs2)o1)c1ccccc1 (stereo not given),–,·,–,?,–,1.6µM
CCN1CCN(Cc2ccc(NC(=O)c3cc(NC(=O)c4cc(-c5ccc(OC)cc5)n[nH]4)cc(OC)c3)cc2C(F)(F)F)CC1,–,–,–,–,–,–
Cn1c(Sc2ccc(Br)cc2)c(C=O)c2ccccc21,–,?,-80.5,–,–,?
C=C[C@]1(C)C=C2CCC3[C@](C)(CCC[C@@]3(C)C(=O)O)C2CC1 (stereo not given in full),–,–,–,–,–,?
Clc1ccccc1C1=Nn2c(nnc2-c2ccncc2)SC1,–,–,-86,–,–,–
CCOC(=O)c1cccc(NC(=O)C2CCN(S(=O)(=O)c3cccs3)CC2)c1,–,–,–,–,–,–
COc1ccc(S(=O)(=O)N[C@H]2CC[C@H](CCNC(=O)c3ccccc3F)O[C@@H]2CO)cc1,·,·,-77,·,·,·
FC(F)(F)C(Oc1nc(NC2CCCCC2)nc(N2CCOCC2)n1)C(F)(F)F,–,?,–,–,–,?
COc1cc(NC(=O)N2CCNC2=O)cc(C(=O)Nc2cccc(C(F)(F)F)c2)c1,–,5.2µM,–,?,–,2.1µM
NS(=O)(=O)c1ccc(NNC(=O)c2ccccc2C(=O)O)cc1,–,–,–,–,–,–
CC(=O)Nc1ccc(NC(=O)c2nc(S(=O)(=O)Cc3ccccc3)ncc2Cl)cc1,–,–,·,?,–,?
O=C(C[n+]1ccccc1Cl)c1ccccc1,·,·,·,–,·,·
O=C(CSc1nncc2ccccc12)Nc1ccccc1,–,–,–,–,–,–
CC(C)c1ccc(CNc2nc(-c3ccco3)nn2C(=O)c2ccc([N+](=O)[O-])cc2)cc1,·,·,·,–,–,·
Clc1ccc(CN2CCc3c([nH]c4ccccc34)C2)cc1Cl,–,–,-70,–,–,–
C/C(=N\NC(=O)c1cc(C2CC2)nc2ccccc12)c1ccc(O)cc1O,–,1.5µM,–,–,–,–
CN1CCN(C(=O)CCN2C(=O)/C(=C/c3ccc(F)cc3)SC2=S)CC1,–,–,-102,–,–,?
CN1CCc2cccc3c2[C@@H]1Cc1ccc(O)c(O)c1-3,–,3.66µM,–,–,–,?
CNC(=O)C1CC(=O)N(CCc2ccc(OC)c(OC)c2)C(=Nc2ccc(F)cc2)S1 (stereo not given),–,?,-77,–,–,–
O=C(Nc1ccc(Cl)cc1)C1Cc2c(-c3ccccc3Oc3ccccc3)ccnc2O1 (stereo not given),·,·,-53,–,·,·
Cc1cc(C)cc(NC(=O)CC23CC4CC(C2)CC(n2nnc(C)n2)(C4)C3)c1,–,–,-75,–,–,?
Cc1cc(C)c2cc3c(N)c(C(=O)N4CCOCC4)sc3nc2c1,–,–,-76,–,?,–
Cc1ccc(S(=O)(=O)C(C#N)c2nc3ccccc3nc2N2CC(C)OC(C)C2)cc1C (stereo not given),–,?,–,?,–,14.6µM
SMILES,Giardia killer,SW480 rerep,IL-1B inflam inh,Vif-APOBEC3G blk,Vif-A3F inh,MCF10A rereplic
O=C1Nc2ccc(Cl)cc2C(=O)C1(F)c1ccccc1 (stereo not given),–,–[9.22 µM],?,–,–,–
COc1cc2c(cc1OC)C(c1ccc(-c3ccc(Cl)c(Cl)c3)o1)=NCC2,–,18µM,-59,–,–,2.3µM
CCO[C@H]1OC(C(=O)Nc2ccccc2)=C[C@@H](c2ccc(C(F)(F)F)cc2)[C@@H]1CCCO,–,–,-55,–,–,?
CCOC(=O)c1c(C)n(-c2ccc(C)cc2)c2ccc(OCC(O)CN3CCN(C)CC3)cc12 (stereo not given),–,–,-58,–,–,?
CCN(CC)c1ccc(/C=N/NC(=O)C(O)c2ccccc2)cc1 (stereo not given),–,–,–,–,–,–
CC(=O)NC(NC(=S)Nc1cccc(Br)c1)C(Cl)(Cl)Cl (stereo not given),–,–,-60.2,–,–,–
N#Cc1cc2c(nc1SCC(=O)Nc1sc3c(c1C#N)CCC3)CCCCCC2,–,?,–,–,–,3.26µM
CCN1CCN(c2ccc(S(=O)(=O)N3CCCCC3)cc2NC(=O)c2ccc(F)cc2)CC1,–,?,–,–,–,7.31µM
CCN(CC)c1ccc(CNc2nc3ccccc3n2CCN2CCCCC2)cc1,–,?,-105,–,?,–
CN1CCc2c(sc3c2C(=O)NC(c2ccccn2)N3)C1 (stereo not given),–,–,?,–,–,–
Cc1ccc(NC(=S)N/N=C2\CCCCC2C)cc1 (stereo not given),–,?,–,?,22µM,?
CN(C)c1nc(N(C)C)nc(N(C#N)CCOc2ccccc2)n1,–,–,–,–,–,–
CC(=O)Nc1ccc(Nc2ccc3cc(S(=O)(=O)N4CCCCC4)ccc3n2)cc1,·,·,·,–,–,·
CCOC(=O)c1c(C)[nH]c(CCC(=O)NCc2cc(Br)ccc2OC)c1C,·,·,·,–,–,·
O=C(CCC1N=C2c3ccccc3N=C(SCc3ccc(Cl)cc3)N2C1=O)NC1CCCCC1 (stereo not given),·,·,·,–,–,·
Cc1ccc(C(=O)Nc2ncc(Cc3ccccc3)s2)o1,?,–,–,–,–,?
CCN(Cc1ccccc1)Cc1c(O)ccc2c(=O)c(-c3ccc(Cl)cc3)coc12,·,·,·,–,–,·
Cc1ccc(CNC(=O)C(Cc2ccccc2)NS(=O)(=O)c2cccs2)cc1 (stereo not given),–,–,–,–,–,–
COc1ccc(OC)c(NC(=O)c2cccc(NC(=O)c3ccccc3)c2)c1,–,–,-56.8,–,–,–
Cc1sc(NC(=O)c2ccccc2)c(C(c2ccc(Cl)cc2)N2CCN(CCO)CC2)c1C (stereo not given),–,–,-65.6,–,–,?
COc1cccc(Cn2c(=O)n(Cc3ccccc3)c(=O)c3c2c2cc(OC)ccc2n3C)c1,·,·,·,–,–,·
CCOCCn1ccc2c(OCC(=O)Nc3cc(OC)ccc3OC)cccc2c1=O,–,?,–,–,–,?
CCCCCCCCCCOC(=O)Cn1c(COc2ccccc2)[n+](C)c2ccccc21,–,–,–,–,–,?
CN(C)c1ccc(/C=N/NC(=O)c2cc(-c3ccc4c(c3)OCO4)n[nH]2)cc1,–,?,–,?,?,5.8µM
O=C(Nc1ccc(N2CCOCC2)cc1)c1cc2c(s1)CCCCC2,–,?,-80,–,–,–
COc1cccc(NC(=O)C(CCSC)NC(=O)C2CCC(C)CC2)c1 (stereo not given),·,·,·,–,–,·
Cc1cccn2c(=O)c3cc(C(=O)NCCN4CCOCC4)n(C)c3nc12,–,?,–,–,–,?
CCN(CC)C(=O)CSc1nc2ccc(NC(=O)CSc3nnc(N)s3)cc2s1,–,–,–,–,–,–
CC(C)OCCCN1C(=O)c2[nH]nc(-c3ccccc3O)c2C1c1ccccc1F (stereo not given),·,·,·,–,–,·
Cc1c(-c2nnc(SCC(=O)Nc3ccc(Cl)cc3)o2)nnn1-c1ccc(F)cc1,·,·,·,–,–,·
